The structures appear in SMILES notation. “And” between values parts separate entries of the source, which are not always exact repeats. Equal values may be shown once. Records with an inconclusive call do not appear. A number with no mark means an inactive call. The source made the active and inactive calls. Calls come from the whole dose curve; as a rule, active = well fitted curve in the direction sought with a large enough effect; inconclusive = small, poorly fitted or top-dose-only effect, or another doubt; inactive = no such curve, though single readings can be large; an effect the other way counts as inactive or inconclusive.
Potency is the fitted concentration of half-maximal effect.

One assay can be described thus: Quantitative highthroughput screen to assess conditional lethalithy of SEM cells grown in RPMI1640 with unreated serum (RPMI+s) (AID 1963883).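 For viability: 100% = DMSO wells and 0% = empty wells without cells.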 Note: nearly all actives have a fitted effect of over 35% in size. The note with it: SEM B-ALL cells, CellTiter-Glo viability, 48 h; series mostly up to 45.8 µM; viability: at the top concentration. The gist of the method: (§1)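 Each medium arm—HPLM with 10% dialyzed FBS, or RPMI1640 with 5 mM glucose and 10% untreated or dialyzed FBS—was screened against an 11-point, 3-fold compound titration for 48 h at 37 °C, with CellTiter-Glo luminescence as endpoint.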
As for `Cc1ccc(NC(=O)Nc2cc(C(F)(F)F)ccc2F)cc1Nc1ccc2c(c1)NC(=O)C2=Cc1ccc[nH]1`, the Potency was 18.7 µM (active). The same measure, in the same setting: the value for `O=c1[nH]c(=O)n([C@H]2C[C@@H](O)[C@@H](CO)O2)cc1F` was 2.35 µM (active). In the case of `OC[C@H]1O[C@@H](Oc2cc(O)cc(C=Cc3ccc(O)cc3)c2)[C@H](O)[C@@H](O)[C@H]1O`, the “viability” value was 99.9%. For `COc1cc2c(Nc3ccc(Cl)c(Cl)c3F)ncnc2cc1OCC1C[C@@H]2CN(C)C[C@H]2C1`, the Potency was 2.64 µM (active). The same measure, in the same setting: the value for `C=CC[C@@H]1C=C(C)C[C@H](C)C[C@H](OC)[C@H]2O[C@@](O)(C(=O)C(=O)N3CCCC[C@H]3C(=O)O[C@H](C(C)=C[C@@H]3CC[C@H](O)[C@H](OC)C3)[C@@H](C)[C@@H](O)CC1=O)[C@@H](C)C[C@@H]2OC` was 1.48 µM (active). Turning to `CNC(=O)c1ccc(N2C(=S)N(c3cnc(C#N)c(C(F)(F)F)c3)C(=O)C23CCC3)cc1F`, the “viability” value is 95.1%.

As for `O=C(Nc1ccccc1)Nc1ccc(-c2ccc(C(=O)[C@H]3CCC[C@H]3C(=O)O)cc2)cc1`, the “viability” value is 113%. Same read-out and setting: the value for `O=c1cc(-c2ccc(O)cc2)oc2cc(O)cc(O)c12` was 88.6%. Take `Nc1ccn([C@@H]2O[C@H](CO)[C@H](O)C2(F)F)c(=O)n1`: the Potency was 0.0166 µM (active).

On to `Cc1cnn(C)c1C(=O)Nc1cc(Nc2ccc3c(C=Cc4ccccn4)n[nH]c3c2)ccc1F`, for which the Potency was 3.72 µM (active). As for `CC1(C)C(=O)N(CCN2CCC(C(=O)c3ccc(F)cc3)CC2)c2ccccc21`, the “viability” value is 82.7%.

The next assay is described as follows: Quantitative highthroughput screen to assess conditional lethalithy of SEM cells grown in RPMI1640 with dialyzed fetal bovine serum (RPMI+ds) (AID 1963884).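 For viability: 100% = DMSO control wells and 0% = empty wells without cells.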 Note: nearly all actives have a fitted effect of over 35% in size. To be noted: SEM B-ALL cells, RPMI+dialyzed FBS, CellTiter-Glo viability, 48 h; series mostly up to 45.8 µM; viability: at the top concentration. In a few lines:
as §1
For `CC(=O)NCC(=O)N1[C@H]2CC[C@H]1c1cc(Nc3ncc(C(F)(F)F)c(NC4CCC4)n3)ccc12`, the Potency was 0.105 µM (active). Take `COc1ccc(-c2coc3cc(O)ccc3c2=O)cc1`: the “viability” value is 124%. Regarding `CC(=O)Nc1sc2c(c1-c1nc3ccccc3s1)CNC2`, the Potency is 18.7 µM (active).

With `CC(=O)O[C@@]12CO[C@H]1C[C@H](O)[C@@]1(C)C(=O)[C@H](O)C3=C(C)[C@@H](OC(=O)C(O)[C@@H](NC(=O)OC(C)(C)C)c4ccccc4)C[C@@](O)([C@@H](OC(=O)c4ccccc4)[C@@H]21)C3(C)C` (stereo partly specified), the “viability” value is 2.53%. On to `COc1cc(O)c2c(c1)C(=O)c1cc(C)cc(O)c1C2=O`, for which the Potency was 5.12 µM (active). On to `CCOC(=O)c1c(CSc2ccccc2)n(C)c2cc(Br)c(O)c(CN(C)C)c12`, for which the “viability” value was 66.7%.

`O=c1c(-c2ccc(O)cc2)coc2cc(O)cc(O)c12`: the “viability” value was 54.1%.

`CC(N[C@H]1CCCC[C@H]1NC(=O)c1ccc(Cl)cc1)c1cccc2ccccc12` (stereo partly specified): the “viability” value was 107%. Still for that read-out and setting: the value for `CN[C@H]1[C@@H](O)[C@@H]2O[C@@H]3O[C@H](C)CC(=O)[C@]3(O)O[C@@H]2[C@@H](NC)[C@H]1O` was 92.1%. Take `Cc1ccc(NC(=O)Nc2cc(C(F)(F)F)ccc2F)cc1Nc1ccc2c(c1)NC(=O)C2=Cc1ccc[nH]1`: the Potency is 16.6 µM (active). For `OC[C@H]1O[C@@H](Oc2cc(O)cc(C=Cc3ccc(O)cc3)c2)[C@H](O)[C@@H](O)[C@H]1O`, the “viability” value is 108%. In the case of `Oc1ccc(C=Cc2cc(O)cc(O)c2)cc1`, the Potency was 20.9 µM (active). Turning to `COc1cc2c(Nc3ccc(Cl)c(Cl)c3F)ncnc2cc1OCC1C[C@@H]2CN(C)C[C@H]2C1`, the Potency is 11.8 µM (active). In the case of `CNC(=O)c1ccc(N2C(=S)N(c3cnc(C#N)c(C(F)(F)F)c3)C(=O)C23CCC3)cc1F`, the “viability” value was 106%.

In the case of `CC(C)NC[C@@H](C(=O)N1CCN(c2ncnc3c2[C@H](C)C[C@H]3O)CC1)c1ccc(Cl)cc1`, the Potency is 0.296 µM (active). In the case of `O=C(Nc1ccccc1)Nc1ccc(-c2ccc(C(=O)[C@H]3CCC[C@H]3C(=O)O)cc2)cc1`, the “viability” value was 121%. In the case of `Nc1ccn([C@@H]2O[C@H](CO)[C@H](O)C2(F)F)c(=O)n1`, the Potency was 0.0059 µM (active).

`Cc1cnn(C)c1C(=O)Nc1cc(Nc2ccc3c(C=Cc4ccccn4)n[nH]c3c2)ccc1F`: the Potency was 2.64 µM (active).

`CC1(C)C(=O)N(CCN2CCC(C(=O)c3ccc(F)cc3)CC2)c2ccccc21`: the “viability” value is 87.3%.

The next assay in a line: Cellular viability qHTS for adrenocortical cancer (ACC) cell line SW-13 (AID 1963989).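 For activity (max response): cells grown in serum-free medium with ITS supplement; % is set by controls: 0 for no effect and ±100 for the full control effect.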 Note: nearly all actives have a fitted effect of over 65% in size. To be noted: SW-13 ACC cells viability, CellTiter-Glo, 48 h; activity (max response): hits give low values. In a few lines: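 Viability was read as CellTiter-Glo luminescence after 48 h compound treatment (up to 46 uM final) of SW-13 cells grown serum-free; titration curves were fit with a four-parameter logistic model to give IC50 and efficacy.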
With `O=C(Cc1cccc(OC(F)(F)F)c1)Nc1ccc(CCCCc2nnc(NC(=O)Cc3ccccn3)s2)nn1`, the activity (max response) is 11.1%. Still for that read-out and setting: the value for `NCc1c[nH]c(=S)n1[C@H]1CCc2c(F)cc(F)cc2C1` was -7.85%; that for `CC1=C(C(=O)Nc2cc3cn[nH]c3cc2F)C(c2ccc(C(F)(F)F)cc2)CC(=O)N1` (stereo unspecified) was 5.03%. As for `CC(N[C@H]1CCCC[C@H]1NC(=O)c1ccc(Cl)cc1)c1cccc2ccccc12` (stereo partly specified), the Potency was 25.1 µM (active). In the case of `CC(C)N(C[C@H]1O[C@@H](n2cnc3c(N)ncnc32)[C@H](O)[C@@H]1O)C1CC(CCc2nc3ccc(C(C)(C)C)cc3[nH]2)C1` (stereo partly specified), the activity (max response) was 7.65%.

Consider `NNCCc1ccccc1`, for which the activity (max response) is -8.17%.

For the molecule `C[C@@H]1C[C@H]2[C@@H]3CCC4=CC(=O)C=C[C@]4(C)[C@@]3(F)[C@@H](O)C[C@]2(C)[C@@]1(O)C(=O)CO`, the activity (max response) was 6.21% and 9.17%.

Regarding `CNC(=O)c1ccc(N2C(=S)N(c3cnc(C#N)c(C(F)(F)F)c3)C(=O)C23CCC3)cc1F`, the activity (max response) is 4.43%. The same measure, in the same setting: the value for `CC(C)C[C@H](NC(=O)[C@@H](O)[C@H](N)Cc1ccccc1)C(=O)O` was 9.42%; that for `O=c1cc(-c2ccc(O)cc2)oc2cc(O)cc(O)c12` was -18.3%. On the same count and under the same terms, the value for `Clc1ccc2ncc(-c3cccc(NC4CNC4)n3)n2c1` was 12.3%.
